Cruzain inh Det – blocks cruzain activity in presence of Triton detergent | Potency, µM, usual class: inhibitors | AID 1478 | hit rate 0.43% among 200,000 | purified cruzain, Z-FR-AMC fluorescence, 0.01% Triton; note: nearly all actives have a fitted effect of over 40% in size
Target sequence (P25779 123-467 limits assumed): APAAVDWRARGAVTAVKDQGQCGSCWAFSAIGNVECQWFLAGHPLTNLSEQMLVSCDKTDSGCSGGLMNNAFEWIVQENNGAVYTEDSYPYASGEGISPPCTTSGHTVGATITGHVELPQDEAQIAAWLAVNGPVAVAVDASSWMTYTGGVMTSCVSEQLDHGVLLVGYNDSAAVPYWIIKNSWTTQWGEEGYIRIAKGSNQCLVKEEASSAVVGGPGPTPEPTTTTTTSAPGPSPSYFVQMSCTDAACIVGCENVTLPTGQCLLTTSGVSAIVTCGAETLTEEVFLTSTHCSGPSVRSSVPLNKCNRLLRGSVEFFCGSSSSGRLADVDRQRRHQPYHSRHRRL
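Cysteine protease activity tested under reducing, mildly acidic conditions (100 mM sodium acetate pH 5.5, 5 mM DTT) plus 0.01% Triton X-100. Cruzain 1.5 nM; substrate Z-FR-AMC 2 uM; 15 min compound preincubation at room temperature.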
Cruzain inh noDet – cruzain (T. cruzi) inhibition without detergent; hit rate 2.3% among 200,000; Potency, µM, actives largely listed as inhibitors; P25779; purified cruzain, Z-FR-AMC fluorescence, no detergent; note: nearly all actives have a fitted effect of over 40% in size
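Detergent-free condition (0.00005% Triton X-100) in acetate buffer pH 5.5 with DTT. 1.5 nM enzyme and compound were pre-mixed 15 min, then 2 uM Z-FR-AMC substrate added; reaction progress from fluorescence change between first and third reads (60 s).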
A number is an active result; - = inactive; ? = inconclusive; ! = not confirmed by another sample. Compounds with a hit are over-represented: about 2.4% of the library has one in this group of screens. Calls come from the whole dose curve; as a rule, active = well fitted curve in the direction sought with a large enough effect; inconclusive = small, poorly fitted or top-dose-only effect, or another doubt; inactive = no such curve, though single readings can be large; an effect the other way counts as inactive or inconclusive.

SMILES	Cruzain inh Det	Cruzain inh noDet
c1ccc(-c2ccc(-c3csnn3)cc2)cc1	-	20µM
CN(C)c1ccc(C(=C2C=CC(=[N+](C)C)C=C2)c2ccc(N(C)C)cc2)cc1	-	20µM!
N/C(=N\N=C\c1ccnc2ccccc12)SC1CC(=O)N(c2ccc(Br)cc2)C1=O (stereo not drawn)	-	10µM
Cc1ccn2cc(CCNS(=O)(=O)c3ccc(F)c(C(F)(F)F)c3)nc2c1	-	25µM
CC[n+]1c(/C=C/N(C)c2ccccc2)sc2ccc(Cl)cc21	-	-
CN(C)c1ccc(CNS(=O)(=O)c2ccc(-c3cc(C(F)(F)F)on3)s2)cc1	-	-
CCCOc1ccc(/C=c2\sc3nc(-c4ccco4)nn3c2=O)cc1OCC	-	-
Cc1ccc(NC(=O)c2ccc(N/N=C/c3cccc(O)c3)c([N+](=O)[O-])c2)cc1	-	10µM
COc1ccc(NC(=O)Cn2ncc3c(C)n(Cc4cccc(Cl)c4)c(C)c3c2=O)cc1	-	-
Cc1ccc2nc(-c3ccc(N)cc3)sc2c1S(=O)(=O)O	35µM	20µM
O=C(COc1cc(=O)n2c(n1)SCCC2)c1ccccc1	-	-
O=C(/C=C\Nc1cccc(F)c1)c1ccc2c(c1)OCO2	-	25µM
COc1ccc(C(=O)Nc2cc(C(C)C)c(O)c(S(=O)(=O)c3ccc(OC)cc3)c2C)cc1	-	25µM
CCCC(=O)Nc1nc(C)c(-c2csc(Nc3ccc(Cl)cc3)n2)s1	-	13µM
Cc1ccccc1NC(=O)c1ccc(Nc2c([N+](=O)[O-])cc([N+](=O)[O-])c3ccccc23)cc1	-	31.6µM
Cc1ccc(-c2nnc(SCC(=O)N3CCN(c4ccccc4)CC3)o2)cc1	-	10µM
Cc1ccc(Nc2nc(C(N)=O)c(NC(=O)c3ccccc3Br)s2)cc1	-	?
O=C(OCC1CCCO1)c1ccc2c(c1)N(Cc1ccccc1F)C(=O)c1ccccc1S2(=O)=O (stereo not drawn)	-	-
COc1cc(-c2nc3ccc(Cl)cn3c2Nc2ccc3c(c2)OCO3)ccc1O	-	?
COc1ccc(N2CCN(C(c3ccccc3)c3sc4nc(-c5ccco5)nn4c3O)CC2)cc1 (stereo not drawn)	-	-
Cc1cc2oc(=O)cc(CSc3nnc(C)n3N)c2cc1C(C)C	-	-
COc1ccc(/C=c2/sc3nc(-c4ccccc4)c(-c4ccccc4)n3c2=O)cc1	-	6.3µM
COc1ccc(/C=C/C(=O)OCC(=O)Nc2cc(C(F)(F)F)ccc2Cl)cc1	-	25µM
O=C(Nc1nc(-c2ccccc2)c(-c2ccccc2)s1)c1ccc(S(=O)(=O)N2CCCC2)cc1	-	?
CCC(C(=O)NC1CCCCC1)n1c(SCc2cccc(C)c2)nc2ccncc21 (stereo not drawn)	14µM	?
SMILES	Cruzain inh Det	Cruzain inh noDet
Cc1cccc(NC(=O)c2sc3ncnc(N(C)C4CCCCC4)c3c2C)c1C	-	-
CCN1CC=C2C(C#N)=C(N)C(C#N)(C#N)[C@H](c3cccc(OC)c3OC)[C@H]2C1	-	-
Cc1cccc(C2=NN(c3ccccc3)[C@@H](C(=O)N3CCOC3=O)[C@@H]2c2ccc(F)cc2)c1	-	?
O=C(NC1c2ccccc2-c2ccccc21)c1ccco1	-	-
COc1ccc(N2C(=O)CC(S/C(N)=N/N=C/c3ccnc4ccccc34)C2=O)cc1 (stereo not drawn)	25µM	10µM
Cc1cc(C(=O)N2CCN(c3cccc(C)c3C)CC2)c2c(C)nn(-c3ccccc3)c2n1	-	-
COc1ccc(CCn2c(O)c(C=NCc3ccc4c(c3)OCO4)c(=O)[nH]c2=O)cc1OC	-	?
Cc1ccc(N=Nc2c(O)c(S(=O)(=O)O)cc3cc(S(=O)(=O)O)ccc23)c(C)c1	-	-
Cc1cccc(OCC(=O)Nc2cccc(C(=O)OCc3cc(=O)n4nc(C(C)C)sc4n3)c2)c1	-	-
O=C(Nc1ccc(Br)cc1)c1ccc(N2C(=O)C3CC=C(Cl)CC3C2=O)cc1 (stereo not drawn)	-	20µM
CC(=O)Nc1ccc(S(=O)(=O)NCCc2csc3nc(-c4ccc(Cl)cc4)nn23)cc1	-	-
Oc1ccc2ccccc2c1C1Nc2cccc3cccc(c23)N1	-	?
COCCN(CCOC)S(=O)(=O)c1ccc(C(=O)Nc2sc3c(c2C(N)=O)CCCC3)cc1	-	-
CCOc1ccccc1-n1nnnc1SCC(=O)Nc1cc2oc3ccccc3c2cc1OC	-	7.9µM
CC(C)(C)C1CCc2c(sc(NC(=O)C3c4ccccc4Oc4ccccc43)c2C(N)=O)C1 (stereo not drawn)	-	10µM
Cc1cc2nc(NC3=NCN(CCN4CCOCC4)CN3)nc(C)c2cc1C	-	-
CCCCCCCCCCCCC/C=C\[C@@H](O)[C@@H](N)CO	-	-
COc1ccc2nc(NC(=O)c3cc(C)oc3C)sc2c1	-	-
COc1ccccc1N1CCN(C(=O)c2cnn(-c3cccc(Cl)c3)c2C2CCN(C(=O)OC(C)(C)C)CC2)CC1	-	?
O=c1cc(-c2ccccc2)c2ccc3c(c2o1)CN(Cc1ccccc1)CO3	-	?
CCOC(=O)C1=C(C)NC(=S)NC1c1ccc(-c2ccc(Cl)cc2)o1 (stereo not drawn)	-	?
CC(Oc1ccc(Cl)cc1Cl)C(=O)Nc1ccc(S(=O)(=O)Nc2cnc3ccccc3n2)cc1 (stereo not drawn)	22µM	-
Cc1nnc(SCc2ccccc2Cl)c2cc3sccc3n12	-	-
Cc1c(Cl)cccc1NC(=O)CC(c1ccc(F)cc1)N1Cc2ccccc2C1=O (stereo not drawn)	-	-
O=C(NCCc1ccccc1Cl)c1sc2ncccc2c1-n1cccc1	-	-
SMILES	Cruzain inh Det	Cruzain inh noDet
CCN1CCN(C(=O)c2ccc3c(c2)N(Cc2cccc(Cl)c2)C(=O)c2ccccc2S3=O)CC1 (stereo not drawn)	-	-
Cc1cc(C)cc(N2C(=O)CSC23C(=O)N(Cc2c(F)cccc2Cl)c2ccccc23)c1 (stereo not drawn)	-	?
COc1ccc(S(=O)(=O)Nc2nc3ccccc3nc2Nc2ccc3c(c2)OCO3)cc1	-	?
C/C(CC(=O)Nc1ccc(OCc2ccccc2)cc1)=N\NC(=O)C(=O)Nc1ccc(C)c(Cl)c1	-	7.9µM
CCOc1ccc(NC(C)=O)cc1N	-	-
COc1ccccc1NC(=O)CCC(=O)c1ccc(-c2ccccc2)cc1	-	-
CCCn1c(C)cc(C(=O)CSc2nc3ccccc3c(=O)n2Cc2ccco2)c1C	-	-
Cc1cccc(OCC(=O)Nc2ccc(N3CCN(S(C)(=O)=O)CC3)cc2)c1C	-	13µM
Cc1ccccc1NC(=O)c1sc2nc3c(cc2c1N)CCCC3	-	-
CC(C)Cn1c(=O)c2sccc2n2c(CCCC(=O)NCCc3ccc(Cl)cc3)nnc12	-	-
Cc1ccc(C)c(NC(=O)CN2CCN(C3CCCCC3)C(=O)C2=O)c1	-	-
CCCOC(=O)c1c(NC(=O)C2c3ccccc3Oc3ccccc32)sc2c1CCC(C)C2 (stereo not drawn)	-	20µM
O=C(/C=C/c1cccc(Cl)c1)Nn1c(-c2cccs2)nc2ccccc2c1=O	-	13µM
O=C(OCC1CCCO1)c1ccc2c(c1)N(Cc1ccccc1Cl)C(=O)c1ccccc1S2(=O)=O (stereo not drawn)	-	-
CCOc1ccc(CCNC(=O)c2cc3c(s2)-c2ccccc2OC3)cc1OCC	-	-
Cc1cc(C(=O)CSc2nnc(-c3ccco3)o2)c(C)n1-c1ccc2c(c1)OCCO2	-	10µM
O=C1CCSc2cccc3cccc(c23)N1	-	-
CCOc1ccc(NC(=O)c2oc3ccccc3c2NC(=O)C(C)Oc2ccccc2)cc1 (stereo not drawn)	-	32µM
CCCC(=O)Nc1nc(C)c(-c2csc(Nc3ccccc3OC)n2)s1	-	-
Cc1cccc(OCCCC(=O)Nc2ccc(S(N)(=O)=O)cc2)c1C	-	?
